Measured values: PubChem BioAssay (EPA / NIEHS)
“And” between values parts separate entries of the source, which are not always exact repeats. Equal values may be shown once. Records with an inconclusive call do not appear. The source made the active and inactive calls. The calls were made as follows: active = hit-call score of the fitted dose curve at least 0.9, where 1 is the maximum; inconclusive = response in the unintended direction; inactive = score below 0.9.

Target: Glucocorticoid receptor (Homo sapiens) (UniProt P04150)
Sequence (P04150 whole entry, looked up): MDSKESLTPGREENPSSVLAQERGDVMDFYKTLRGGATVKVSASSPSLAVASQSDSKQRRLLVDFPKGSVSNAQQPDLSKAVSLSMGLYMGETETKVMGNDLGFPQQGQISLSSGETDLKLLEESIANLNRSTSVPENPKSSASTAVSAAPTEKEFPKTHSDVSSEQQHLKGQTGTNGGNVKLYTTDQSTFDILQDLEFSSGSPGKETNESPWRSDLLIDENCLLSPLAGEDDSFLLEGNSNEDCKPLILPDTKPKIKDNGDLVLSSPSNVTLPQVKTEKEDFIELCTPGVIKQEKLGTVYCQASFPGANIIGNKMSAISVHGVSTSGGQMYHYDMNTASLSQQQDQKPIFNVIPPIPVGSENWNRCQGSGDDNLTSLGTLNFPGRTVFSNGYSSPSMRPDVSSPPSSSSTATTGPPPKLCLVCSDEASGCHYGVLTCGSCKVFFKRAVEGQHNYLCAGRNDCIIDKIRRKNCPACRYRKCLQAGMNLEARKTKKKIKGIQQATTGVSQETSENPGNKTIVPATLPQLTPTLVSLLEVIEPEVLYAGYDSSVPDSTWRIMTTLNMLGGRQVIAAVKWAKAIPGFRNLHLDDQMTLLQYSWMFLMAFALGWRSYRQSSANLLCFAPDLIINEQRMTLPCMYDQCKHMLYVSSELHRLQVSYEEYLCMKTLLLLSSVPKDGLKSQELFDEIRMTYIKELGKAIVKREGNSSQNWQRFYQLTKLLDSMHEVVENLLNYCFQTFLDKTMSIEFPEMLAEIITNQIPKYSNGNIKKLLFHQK
Test: NVS_NR_hGR: NovaScreen (NVS) Nuclear Receptor Binding Assay for human Glucocorticoid Receptor (GR) (AID 2283363)
Description: NVS_NR_hGR is a biochemical, single-readout assay that uses extracted gene-proteins in a cell-free assay. Measurements were taken 16 hours after chemical dosing in a 96-well plate.NVS_NR_hGR is one of one assay component(s) measured or calculated from the NVS_NR_hGR assay. It is designed to make measurements of radioligand binding, a form of binding reporter, as detected with scintillation counting signals by Filter-based radiodetection technology.Data from the assay component NVS_NR_hGR was analyzed into 1 assay endpoint. This assay endpoint, NVS_NR_hGR, was analyzed in the positive analysis fitting direction relative to DMSO as the negative control and baseline of activity. Using a type of binding reporter, loss-of-signal activity can be used to understand changes in the binding as they relate to the gene NR3C1. Furthermore, this assay endpoint can be referred to as a primary readout, because the performed assay has only produced 1 assay endpoint. To generalize the intended target to other relatable targets, this assay endpoint is annotated to the nuclear receptor intended target family, where the subfamily is steroidal.
Binding assays used specific radioligands (tritiated, iodinated) with non-radioactive competitive displacement ligands in agonist or antagonist protocols (as indicated) and various reference compounds and inhibitors to titrate specific binding to receptors and transporters. Most enzyme assays (CYPs, kinases, phosphatases, proteases, HDACs) used recombinant protein and specific substrates (fluorescence mostly, some colorimetric and radioactive) and inhibitors, followed by a biochemical separation of substrate and product. All assays for the biochemical HTS were initially run in duplicate at a single concentration (10 uM for CYP450 assays and 25 uM for all others). […] Each assay was run with positive and negative controls, and concurrent controls on every plate. The follow-up (secondary) screen tested active chemical-pairs in concentration series, as well as a few additional assays not tested in the primary screen, some selected negative inactives, and several cases re-run in the concentration series for confirmatory purposes.

Row | SMILES | AC50 | outcome
1 | CCCCCCCCCC[N+](C)(C)CCCCCCCCCC | 5.53 µM (active) | 
2 | CCC(=O)O[C@H]1CC[C@H]2[C@@H]3CCC4=CC(=O)CC[C@]4(C)[C@H]3CC[C@]12C | 2.45 µM (active) and 896 nM (active) and 841 nM (active) | 
3 | ClC1=C(Cl)[C@]2(Cl)[C@@H]3[C@@H]4C[C@@H]([C@H]5O[C@@H]45)[C@@H]3[C@@]1(Cl)C2(Cl)Cl |  | inactive
4 | Oc1c(Cl)c(Cl)c(Cl)c(Cl)c1Cl |  | inactive
5 | OCC(O)CO | 4.96 µM (active) | 
6 | CCOC(=O)C(O)(c1ccc(Cl)cc1)c1ccc(Cl)cc1 |  | inactive
7 | C[C@]12CCC(=O)C=C1CC[C@@H]1[C@@H]2CC[C@@]2(C)[C@H]1CC[C@]2(C)O | 401 nM (active) and 201 nM (active) and 306 nM (active) | 
8 | CC(C)(c1ccccc1)c1ccc(O)cc1 | 5.28 µM (active) and 6.67 µM (active) and 16.2 µM (active) | 
9 | O=C(O)C(F)(F)C(F)(F)C(F)(F)C(F)(F)C(F)(F)C(F)(F)C(F)(F)C(F)(F)C(F)(F)F |  | inactive
10 | Oc1ccc(C(c2ccc(O)cc2)(C(F)(F)F)C(F)(F)F)cc1 | 726 nM (active) [middle of 4 runs] | 
